Assay outcomes deposited in PubChem by Sanford-Burnham Center for Chemical Genomics.
CYP2C19 act: increases human CYP2C19 enzyme activity. recombinant CYP2C19, luciferin-H EGE luminescence; hits give high values; 0 = fully inhibited enzyme, 1 = untreated enzyme. activation factor at 5 µM. 96,000 tested, under 10 active. AID 1025;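 active = activation factor of at least 2 at 5 µM in the primary screen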
Target sequence (P33261 whole entry, looked up): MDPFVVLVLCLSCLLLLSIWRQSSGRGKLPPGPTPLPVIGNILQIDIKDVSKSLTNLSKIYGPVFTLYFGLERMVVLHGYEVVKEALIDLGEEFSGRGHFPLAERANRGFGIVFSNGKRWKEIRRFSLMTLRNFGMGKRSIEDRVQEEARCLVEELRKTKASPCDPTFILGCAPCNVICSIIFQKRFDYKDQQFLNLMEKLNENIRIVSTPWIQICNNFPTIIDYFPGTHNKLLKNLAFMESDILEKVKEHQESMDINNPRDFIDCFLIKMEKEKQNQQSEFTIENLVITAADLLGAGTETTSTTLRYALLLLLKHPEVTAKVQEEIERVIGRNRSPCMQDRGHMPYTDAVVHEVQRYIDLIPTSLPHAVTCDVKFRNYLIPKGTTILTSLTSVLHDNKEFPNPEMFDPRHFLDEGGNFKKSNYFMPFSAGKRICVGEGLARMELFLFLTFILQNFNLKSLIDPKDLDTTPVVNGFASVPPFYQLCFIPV
CYP2C19 inh: inhibitors of human CYP2C19. inhibition, % at 5 µM. hit rate 21% among 96,000. CYP2C19 Supersomes, luciferin-H EGE luminescence, 30 min. P33261;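 active = CYP2C19 inhibition above a set limit at 5 µM in the primary screen, cut at about 50% in these data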
CD11b adhes inh: CD11b/CD18-fibrinogen binding inhibition. P05107+P11215. K562 CD11b/CD18 adhesion to fibrinogen, ATPlite luminescence; Mn2+ added to activate the integrin. inhibition, % at 10 µM. hit rate 0.54% among 93,000. AID 1497;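 active = primary inhibition of 50% or more at 10 µM, then 40% or more on retest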
CYP2C9 inh: blocks human cytochrome P450 2C9; P11712; CYP2C9 Supersomes, luciferin-H conversion, luminescence; inhibition, % at 5 µM; hit rate 20% among 96,000;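 active = blocking of liver enzyme CYP2C9 beyond about 50% at 5 µM, limit read from the data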
Mac1 fbg enh: increases human CD11b/CD18 adhesion to fibrinogen; P05107+P11215; K562 CD11b/CD18 adhesion to fibrinogen, ATPlite luminescence; activation, % at 10 µM; hit rate 0.07% among 93,000; AID 1499;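 active = 10 µM primary screen giving 50% or more activity, confirmed by 40% or more on retest at that dose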
CYP2C9 act: CYP2C9 (human) activation. recombinant CYP2C9, luciferin-H conversion, luminescence; hits give high values; factor 1 = untreated enzyme, 0 = blocked. activation factor at 5 µM. P11712. hit rate 1.4% among 96,000;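 active = activation factor of 2 or more for CYP2C9 at a 5 µM dose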
Each line names hits and unclear results; the compound was inactive in the other large screens. This is a sample that favours compounds with a hit; in the whole collection about 28% have one here.

O=C(NCc1cccnc1)c1ccc(Cl)c(Cl)c1	CYP2C19 inh 75
CC(C)CN(CC(C)C)S(=O)(=O)N1CCC(C(=O)NC2CCCCCCC2)CC1	none
COc1ccc(/C(O)=C2/C(=O)C(=O)N(CCCN(C)C)C2c2cccc(Cl)c2)cc1OC (stereo not given)	none (no result: CYP2C19 act, CYP2C19 inh, CYP2C9 inh, CYP2C9 act)
COc1cccc(C2CC(c3cccs3)=NN2C(=O)CSc2nc3ccccc3o2)c1OC (stereo not given)	none (no result: CYP2C19 act, CYP2C19 inh, CYP2C9 inh, CYP2C9 act)
COc1ccc(N2CSC3=C(C#N)C(c4ccc(OC)c(OC)c4)CC(=O)N3C2)c(OC)c1 (stereo not given)	none
COc1cccc(NC2=Nc3cccc4cccc2c34)c1	none (no result: CYP2C19 act, CYP2C19 inh, CYP2C9 inh, CYP2C9 act)
CCc1nnc(NC(=O)c2ccc(Cl)c(S(=O)(=O)N3CCc4ccccc43)c2)s1	CYP2C19 inh 75, CD11b adhes inh 86, CYP2C9 inh 81
Cc1ccc(-c2nnn(CC(=O)N(c3ccccc3F)C(C(=O)NCC3CCCO3)c3c[nH]c4ccccc34)n2)cc1 (stereo not given)	CYP2C9 inh 75 (no result: CD11b adhes inh, Mac1 fbg enh)
O=C(CSc1nnc2ccccn12)c1ccc2c(c1)OCCO2	CYP2C19 inh 82
CCOC(=O)/C(C#N)=C/c1cn(CCOc2ccc(OC)cc2)c2ccccc12	none (no result: CYP2C19 act, CYP2C19 inh, CYP2C9 inh, CYP2C9 act)
COc1ccc(S(=O)(=O)Nc2ccc3c(c2)OCO3)cc1OC	CYP2C19 inh 100
COC(=O)/C=C1/S/C(=N/NC(=O)c2ccccc2C)NC1=O	CYP2C9 inh 78
COc1ccc2nc(NCc3ccccc3)[nH]c2c1	CYP2C19 inh 78
O=C(CCCc1nc(-c2ccc(Cl)cc2)no1)Nc1cccnc1	CYP2C19 inh 52, CYP2C9 inh 75
Cn1c2ccccc2c(=O)c2c(=O)n(C3CCCCC3)c(-c3ccco3)nc21	none (no result: CYP2C19 act, CYP2C19 inh, CYP2C9 inh, CYP2C9 act)
O=C1c2ccccc2C(=O)C12Cc1ccccc1N1CCN(c3ccccc3)CC12 (stereo not given)	CYP2C19 inh 55.8, CYP2C9 inh 76.0
CN(C)C(CNC(=O)Nc1cccc(Cl)c1)c1cccnc1 (stereo not given)	CYP2C19 inh 51
O=C(NC(=O)c1cccc(OC(F)(F)C(F)F)c1)OC1CCS(=O)(=O)C1 (stereo not given)	none
CS(=O)(=O)N(CC(=O)NCc1ccc2c(c1)OCO2)Cc1ccccc1	CYP2C19 inh 62.1
CC(=O)c1ccc(NC(=O)C2CCCN2S(=O)(=O)c2ccc(C)cc2)cc1 (stereo not given)	none
CCCC(=O)NC(C)c1nc2ccccc2n1C (stereo not given)	none
Cc1c(NC(=O)CCCCCN2C(=O)C3C4C=CC(C4)C3C2=O)c(=O)n(-c2ccccc2)n1C (stereo not given)	none
Cc1occc1-c1nnc(SCC(=O)Nc2ccc(F)cc2)n1Cc1ccccc1	CYP2C9 inh 72
O=C(CSc1nc2ccccc2c(=O)n1NC(=O)Cc1ccccc1)NCCc1ccccc1	CYP2C9 inh 94 (no result: CD11b adhes inh, Mac1 fbg enh)
O=C(CSc1nnc2sc3ccccc3n12)N1CCN(c2ccccc2)CC1	CYP2C9 act 2.8
O=C1c2oc3ccc(F)cc3c(=O)c2C(c2ccccc2)N1CC1CCCO1 (stereo not given)	CYP2C9 inh 62
O=C(Nc1ccccn1)[C@@H]1CCC(=O)N1C(=O)OCc1ccccc1	none
C=CCn1nnc2sc3c(c2c1=O)CCC(C)C3 (stereo not given)	CYP2C19 inh 97
N#Cc1c(N)nc2c(c1-c1ccncc1)CCCC2	CYP2C19 inh 76.4
Cc1cc2n(n1)C(c1cccs1)Nc1ccccc1-2 (stereo not given)	none
O=C(Nc1nc2ccc3ccccc3c2s1)c1ccc(N2CCCCC2)c([N+](=O)[O-])c1	none (no result: CYP2C19 act, CYP2C19 inh, CYP2C9 inh, CYP2C9 act)
Cn1c(=O)c2c(nc(SCC(=O)N3CCc4ccccc43)n2Cc2ccccc2)n(C)c1=O	none
CCN(c1ccccc1)S(=O)(=O)c1ccc(NC(=S)NC(=O)c2ccc(Br)o2)cc1	CYP2C9 inh 67
CN(Cc1ccccc1)S(=O)(=O)c1ccc2c(c1)OCCO2	CYP2C19 inh 87
COc1ccc(OC)c(C(=O)c2nc3c(n2O)CCCCC3)c1	CYP2C9 inh 51.1
CC1(C(=O)OCC(=O)N2c3ccccc3Sc3ccccc32)CC1(Cl)Cl (stereo not given)	none (no result: CYP2C19 act, CYP2C19 inh, CYP2C9 inh, CYP2C9 act)
Cc1cccc2cc(C#N)c(SCC(=O)N3CC(=O)Nc4ccccc43)nc12	none (no result: CD11b adhes inh, Mac1 fbg enh)
CCOC(=O)/C(=C/c1c2ccccc2cc2ccccc12)NC(=O)c1ccccc1	none (no result: CD11b adhes inh, Mac1 fbg enh)
CSC(=NC#N)N1CCN(c2ccc(Cl)cc2)CC1	CYP2C19 inh 86 (no result: CD11b adhes inh, Mac1 fbg enh)
CCOc1ccc2cc(C#N)c(SCC(=O)NC(C)CC)nc2c1 (stereo not given)	CYP2C9 inh 54
COCCOC(=O)C1=C(N)OC2=C(C(=O)CC(C)(C)C2)C1c1cccnc1 (stereo not given)	none
COc1ccc(-c2csc(/C(C#N)=C(\O)CSc3nccn3C)n2)cc1OC	CYP2C9 inh 68.7
Cc1[nH]nc2c1C(c1ccccn1)N(c1ccc(Br)cc1)C2=O (stereo not given)	none
Cc1ccc(S(=O)(=O)N/N=C/c2cc(Br)c(C)o2)cc1	CYP2C9 inh 97
CC(C)n1nnnc1-c1cc(Cl)cc(Cl)c1	none (no result: CD11b adhes inh, Mac1 fbg enh)
CN(C)S(=O)(=O)N1CCN(C(=O)N(c2ccccc2)c2ccccc2)CC1	none
CS(=O)(=O)N1CCN(C/C=C/c2ccccc2)CC1	none
Cc1cc(-c2ccccc2)nc(=O)[nH]1	none
Clc1ccc(Cl)c(-c2nn3c(COc4ccccc4)nnc3s2)c1	CYP2C9 inh 50
COc1ccc(OC(=O)Nc2ccccc2)cc1	CYP2C19 inh 78, CYP2C9 inh 67
COc1ccc(-c2noc(COc3ccccc3OC)n2)cc1OC	CYP2C19 inh 78
CCOc1cc(C#N)c(NC(=O)CSc2nnnn2-c2ccc(OC)cc2)cc1OCC	none
Cc1cc(S(=O)(=O)NCC(C)C)ccc1OCC(=O)NCc1ccccn1	none
Cc1[nH]c2ccccc2c1[C@H]1[C@@H](CC#N)C1(C)C	none
O=C(COC(=O)c1cccnc1Nc1ccccc1F)NCCN1C(=O)CSC1=O	CYP2C19 inh 84
CC1(C)CC(=O)C2=C(C1)OC(N)=C(C#N)C21CCN(Cc2ccccc2)CC1	CYP2C19 inh 73, CYP2C9 inh 74
CC(C)c1ccccc1OCC(=O)NCC(c1cccs1)N1CCOCC1 (stereo not given)	CYP2C19 inh 68
Cc1cc(C)n(S(=O)(=O)c2cc(C(=O)O)c(Cl)cc2Cl)n1	none
Cn1c(N)c(C(=O)COC(=O)CCc2c[nH]c3ccccc23)c(=O)n(C)c1=O	CYP2C19 inh 60
O=C(Nc1ccc(Cl)c(Cl)c1)Oc1ccc(NC(=O)c2ccco2)cc1	none
O=C(CC1C(=O)N(c2ccccc2)C(=O)N1C1CCCCC1)Nc1ccccc1 (stereo not given)	CYP2C19 inh 52
Cc1noc(C)c1S(=O)(=O)N1CCCC(C(=O)N2CCN(C3CCCCC3)CC2)C1 (stereo not given)	none
COC(=O)C1=C(C)N=C2SCCC(=O)N2C1/C=C/c1ccccc1 (stereo not given)	none
CC1(C)CC(=O)C2=C(C1)OC(N)=C(C#N)C21C(=O)N(Cc2ccccc2Cl)c2ccccc21 (stereo not given)	CYP2C19 inh 86, CYP2C9 inh 94
Cc1ccc(C(C(=O)NC2CCCCC2)N(Cc2cccnc2)C(=O)C2COc3ccccc3O2)o1 (stereo not given)	none
COc1cc(OC)cc(C(=O)Nc2cccc(N3CCCC3)c2)c1	none
COc1ccc(NC(=O)CSc2nc3sc(C)c(C)c3c(=O)n2Cc2ccco2)cc1	CYP2C19 inh 61.5, CYP2C9 inh 78.9
COc1ccc(Br)cc1/C=C/C(=O)Nc1ccc(C)cc1	none (no result: CYP2C19 act, CYP2C19 inh, CYP2C9 inh, CYP2C9 act)
COc1ccc(S(=O)(=O)NCCSc2ccc(C)cc2)cc1OC	CYP2C19 inh 82
CC(C)C(NS(=O)(=O)c1cccc2nsnc12)C(=O)N1CCn2c1nc1ccccc12 (stereo not given)	none
